Screens: PubChem, Sanford-Burnham Center for Chemical Genomics
CYP2C19 inh – human CYP2C19 inhibition; P33261; actives 21% (n = 96,000); inhibition, % at 5 µM; CYP2C19 Supersomes, luciferin-H EGE luminescence, 30 min;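 active means CYP2C19 inhibition above a set limit at 5 µM in the primary screen, cut at about 50% in these data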
CYP2C19 act – cytochrome P450 2C19 (human) activation; P33261; 96,000 tested, under 10 active; recombinant CYP2C19, luciferin-H EGE luminescence; hits give high values; 0 = fully inhibited enzyme, 1 = untreated enzyme; activation factor at 5 µM;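 active means activation factor of at least 2 at 5 µM in the primary screen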
CYP2C9 inh – inhibitors of human CYP2C9; actives 20% (n = 96,000); CYP2C9 Supersomes, luciferin-H conversion, luminescence; P11712; inhibition, % at 5 µM;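 active means blocking of liver enzyme CYP2C9 beyond about 50% at 5 µM, limit read from the data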
CD11b adhes enh – enhancers of human CD11b/CD18 binding to fibrinogen; P05107+P11215; K562 CD11b/CD18 adhesion to fibrinogen, ATPlite luminescence; activation, % at 10 µM; actives 0.07% (n = 93,000); AID 1499;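 active means 10 µM primary screen giving 50% or more activity, confirmed by 40% or more on retest at that dose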
Target sequence (P05107 whole entry, looked up, other chains not shown): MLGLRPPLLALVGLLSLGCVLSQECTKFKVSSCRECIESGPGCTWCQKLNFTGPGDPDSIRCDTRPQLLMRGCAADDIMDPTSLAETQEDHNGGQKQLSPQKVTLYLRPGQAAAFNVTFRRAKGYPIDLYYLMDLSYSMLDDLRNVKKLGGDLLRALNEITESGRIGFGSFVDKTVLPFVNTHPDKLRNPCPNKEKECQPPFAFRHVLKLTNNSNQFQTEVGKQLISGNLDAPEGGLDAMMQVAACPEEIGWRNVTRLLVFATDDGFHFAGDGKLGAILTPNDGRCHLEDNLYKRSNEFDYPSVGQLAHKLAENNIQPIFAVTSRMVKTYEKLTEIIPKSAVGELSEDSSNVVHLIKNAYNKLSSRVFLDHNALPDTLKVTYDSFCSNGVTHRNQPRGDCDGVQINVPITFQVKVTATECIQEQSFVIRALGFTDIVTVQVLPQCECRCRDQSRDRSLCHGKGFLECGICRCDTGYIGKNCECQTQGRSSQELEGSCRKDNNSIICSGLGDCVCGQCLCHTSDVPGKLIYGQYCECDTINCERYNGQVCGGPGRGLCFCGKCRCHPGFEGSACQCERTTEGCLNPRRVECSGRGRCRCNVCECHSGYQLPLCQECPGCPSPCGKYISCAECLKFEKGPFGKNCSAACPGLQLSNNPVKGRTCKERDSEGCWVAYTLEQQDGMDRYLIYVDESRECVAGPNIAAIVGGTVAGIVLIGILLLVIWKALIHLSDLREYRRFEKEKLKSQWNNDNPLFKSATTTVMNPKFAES
CD11b adhes inh – CD11b/CD18-fibrinogen binding inhibition. P05107+P11215. K562 CD11b/CD18 adhesion to fibrinogen, ATPlite luminescence; Mn2+ added to activate the integrin. inhibition, % at 10 µM. actives 0.54% (n = 93,000);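 active means primary inhibition of 50% or more at 10 µM, then 40% or more on retest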
CYP2C9 activ – increases human cytochrome P450 2C9 activity | AID 1024 | actives 1.4% (n = 96,000) | recombinant CYP2C9, luciferin-H conversion, luminescence; hits give high values; factor 1 = untreated enzyme, 0 = blocked | activation factor at 5 µM;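 active means activation factor of 2 or more for CYP2C9 at a 5 µM dose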
Numbers stand for hits; i = inactive; nt = no result given. Only some compounds are listed: those with a hit (about 28% of all), similar ones and a draw of the others.

SMILES	CYP2C19 inh	CYP2C19 act	CYP2C9 inh	CD11b adhes enh	CD11b adhes inh	CYP2C9 activ
Cc1ccc(S(=O)(=O)NCC(c2ccccc2)N2CCN(CCC#N)CC2)cc1 (centres undefined)	75.9	i	i	i	i	i
CC(C)C1N=C2c3ccccc3N=C(SCC#N)N2C1=O (centres undefined)	i	i	i	i	i	i
O=C(c1ccc2c(c1)OCO2)N1CCCc2ccccc21	83	i	i	i	i	i
Cc1cccc(NC(=O)c2cc(S(=O)(=O)NCc3ccco3)ccc2F)c1C	i	i	i	i	i	i
O=C1C(c2ccc(F)cc2)N(Cc2ccc3c(c2)OCO3)C(=O)CN1C1CCCCCC1 (centres undefined)	i	i	55.8	i	i	i
COc1ccc2c(c1)c1ncnc(N3CCN(Cc4ccc5c(c4)OCO5)CC3)c1n2C	i	i	82	i	i	i
CCOC(=O)c1cnn(-c2nc3c(C)cccc3s2)c1C(F)(F)F	i	i	i	i	i	i
COc1ccc2nc(NC(=O)C3CCCN(S(=O)(=O)c4cccc5nsnc45)C3)sc2c1 (centres undefined)	78	i	86	i	i	i
COC(=O)C1=C(C)NC(=O)CC1c1ccc(F)c(Br)c1 (centres undefined)	51	i	i	i	i	i
O=[N+]([O-])c1cc(-n2cnnn2)ccc1N1CCC(Cc2ccccc2)CC1	i	i	62.3	nt	nt	i
Cc1ccccc1N1CCN(c2ncnc3c2cnn3Cc2ccc(Cl)cc2)CC1	i	i	76	i	i	i
COc1ccc(C2=Nn3c(nnc3-c3ccccn3)SC2)cc1OC	62	i	i	i	i	i
Cc1ccc(C2/C(=C(\O)c3ccc4c(c3)OCCO4)C(=O)C(=O)N2CCCN(C)C)o1 (centres undefined)	i	i	i	i	i	i
COc1ccc(N2CCN(C(=O)CN3C(=O)c4ccccc4S3(=O)=O)CC2)cc1	i	i	i	i	i	i
CCOC(=O)c1ccc(NC(=O)COc2ccc(S(=O)(=O)N3CCCC3)cc2)cc1	i	i	i	i	i	i
O=C(CCl)NCc1c(Cl)cccc1-n1cccc1	i	i	i	i	i	i
COc1ccc(-c2noc(CCC(=O)N3CCN(Cc4ccccc4)CC3)n2)cc1	94	i	95	i	i	i
CCc1ccc(S(=O)(=O)NCCc2csc(-c3cccnc3)n2)s1	94	i	89	i	i	i
CC1(C)CC2CC(C)(CN2S(=O)(=O)c2ccc(C(=O)Nc3ccc(Cl)c(S(=O)(=O)N4CCOCC4)c3)cc2)C1 (centres undefined)	i	i	62.1	nt	nt	i
O=C(COc1ccc(Cl)cc1)Nc1ccc(N2CCN(C(=O)c3ccco3)CC2)cc1	50.9	i	i	nt	nt	i
Cc1cc(C)c2c(N)c(S(=O)(=O)Cc3ccccc3)sc2n1	99.1	i	i	i	i	3
CN1CCN(c2cc(N3CCc4ccccc4C3)c(F)cc2[N+](=O)[O-])CC1	nt	nt	nt	i	i	nt
O=c1c2[nH]c3ccc(F)cc3c2ncn1CCCn1ccnc1	64	i	80	i	i	i
Cc1ccc(NC(=O)Cn2nc(C(F)(F)F)c3c2CCC3)cc1	50.3	i	i	i	i	i
O=S(=O)(/C=C/c1ccccc1)Nc1ccc(N2CCOCC2)cc1	93.7	i	83.1	i	i	i
SMILES	CYP2C19 inh	CYP2C19 act	CYP2C9 inh	CD11b adhes enh	CD11b adhes inh	CYP2C9 activ
CCOC(=O)C(C(=O)OCC)C(C)C#CCN1CCCCC1 (centres undefined)	i	i	i	i	i	i
O=C1c2ccccc2C(=O)N1CCCCN(C(=O)c1cccc([N+](=O)[O-])c1)c1ccc(Cl)cc1	69	i	61	nt	nt	i
O=C(O)c1[nH]nc2c1COc1ccccc1-2	i	i	i	i	i	i
CCn1c(C(=O)N2CCC(C(=O)NCCCSC3CCCCC3)CC2)cc2sccc21	53	i	i	i	i	i
Cn1c(=O)n(C)c2cc(NC(=O)CCl)ccc21	i	i	i	i	i	i
O=C(O)c1cc(Cl)c2ccccc2c1O	i	i	79	i	i	i
O=C(O)CCn1cc(/C=C/C(=O)c2ccc(Cl)cc2)c(-c2ccc(Br)cc2)n1	nt	nt	nt	i	i	nt
Cc1ccc2c(Cl)cc(Cl)c(OCC(=O)Nc3ccc(C)c(S(=O)(=O)N(C)C)c3)c2n1	nt	nt	nt	i	i	nt
Cc1ccc(-c2noc(-c3ccccc3C(=O)N3CCCC3)n2)cc1	i	i	i	i	i	i
CCCc1nc2sc3c(SCC(=O)NCc4ccco4)ncnc3c2c2c1CCC2	i	i	i	i	i	i
N#CC1(Cc2ccccc2Cl)c2ccccc2C=CN1C(=O)c1ccccc1 (centres undefined)	91	i	84	i	i	i
Cc1ccc(CCNC(=O)NC(C)(C)C)cc1	i	i	i	i	i	i
COCCCN1C(=O)c2ccc(C(=O)O)cc2C1=O	i	i	i	i	i	i
CCOC(=O)c1ccc(NC(=O)CSc2nnnn2CCCO)cc1	58	i	i	i	i	i
CCOC(=O)/C(=N\Nc1ccc(Cl)cc1)Sc1nnc(-c2ccc(OC)cc2)n1C	nt	nt	nt	i	i	nt
CC1(C)CC(=O)CC(=Nc2ccc(C(=O)O)cc2)C1	i	i	i	i	i	i
Cn1c(C(O)c2ccc(Cl)cc2)nc(Cl)c1Cl (centres undefined)	91	i	i	i	i	i
O=C(c1ccc(Br)cc1)N1CCN(S(=O)(=O)c2ccccc2)CC1	70	i	i	i	i	i
CN1CCN(C(=O)C2(NC(=O)Nc3cccc(F)c3)CCCCC2)CC1	i	i	i	i	i	i
CCOC(=O)Cc1nnc(NC(=O)c2cccc(OCC)c2)s1	i	i	i	i	i	i
CCOC(=O)/C=C1\NC(=O)C(C)S1 (centres undefined)	i	i	i	i	i	2.1
Cc1ccc(C)n1-c1ccc(N2CCOCC2)c(Br)c1	i	i	i	i	i	i
CCCS(=O)(=O)n1nc(-c2ccc(C)cc2)cc1N	91	i	67	i	i	i
CCOC(=O)C1Cn2c(nc3c(c2=O)C(C)(C)Cc2ccccc2-3)S1 (centres undefined)	97	i	88	i	i	i
Cc1nc(CNS(=O)(=O)c2ccc3c(c2)OCCO3)cs1	87	i	i	i	i	i
SMILES	CYP2C19 inh	CYP2C19 act	CYP2C9 inh	CD11b adhes enh	CD11b adhes inh	CYP2C9 activ
CC1CN(C(=O)CSc2nnc3c(Cl)cc(Cl)cn23)CC(C)O1 (centres undefined)	i	i	i	i	i	i
Cc1cc(=O)[nH]c(SCC(=O)Nc2ccc(Br)cc2)c1C#N	95	i	93	i	93	i
COc1ccccc1NC(=O)N1CCC(C(=O)c2ccc(F)cc2)CC1	i	i	i	i	i	3.4
COc1ccccc1C(c1nnnn1C(C)(C)C)N1CCN(Cc2ccncc2)CC1 (centres undefined)	79	i	89	nt	nt	i
COc1ccccc1CCNC(=O)c1ccoc1C	82.7	i	i	i	i	i
CCCCn1c(=O)c(Cc2ccccc2)c(O)c2ccccc21	i	i	i	i	i	i
CC(NC(=O)CCOc1ccccc1)c1ccccc1 (centres undefined)	95	i	i	i	i	i
Cc1ccc(Oc2ccc(-c3nc(N)nc(N)n3)cc2)cc1C	i	i	i	i	i	i
CCN1CCN(CC(O)COc2ccc(Cl)cc2)CC1 (centres undefined)	i	i	i	i	i	i
CC(C)Oc1ccc(C(=O)Nc2nnc(SCC(=O)N3CCOCC3)s2)cc1	nt	nt	nt	i	i	nt
CCCC1C(c2ccc(OC)cc2)C(C#N)(C#N)C2(C#N)CC1(N)NC2=O (centres undefined)	i	i	i	i	i	i
C=CCNC(=O)c1oc2ccc(S(=O)(=O)N(CC)CC)cc2c1C	i	i	i	i	i	i
